About 2,000 (36%) of roughly 5,500 compounds were called active. Inconclusive results (about 18%) are left out. Rule as the data show it: active = normalized growth mostly below about 0.91 (no sharp cut-off); inconclusive = no clear call, values can overlap the other calls; inactive = mostly above about 0.92. Some of the results follow.
Assay: chemical genetic growth profiling, strain panel (AID 1159580);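 also: tested at 20 µM; growth read once vehicle control cultures reached saturation at 30 °C; 1 = growth at the plate median or of vehicle wells; lower values mean less growth of the strain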
Settings: growth OD

Measured: normalized growth

CCOC(=O)[C@H](CCc1ccccc1)N[C@H]1CCc2ccccc2N(CC(=O)O)C1=O
inactive: S. cerevisiae deletion strains, locus YJR075W, strain HOC1, hits give low values 0.994 | S. cerevisiae deletion strains, locus YKL009W, strain mrt4, hits give low values 1 | S. cerevisiae deletion strains, locus YKL068W, hits give low values 0.973 | S. cerevisiae deletion strains, locus YKL085W, strain MDH1 (second series), hits give low values 0.967 | S. cerevisiae deletion strains, locus YKL085W, strain MDH1, hits give low values 0.967 | S. cerevisiae deletion strains, locus YKL160W, strain elf1, hits give low values 0.993 | S. cerevisiae deletion strains, locus YKL190W, strain CNB1, hits give low values 0.989 | S. cerevisiae deletion strains, locus YKR001C, strain vps1, hits give low values 0.983 | S. cerevisiae deletion strains, locus YKR026C, strain gcn3, hits give low values 0.979 | S. cerevisiae deletion strains, locus YKR091W, strain srl3, hits give low values 0.989 | S. cerevisiae deletion strains, locus YLL001W, strain dnm1, hits give low values 0.983 | S. cerevisiae deletion strains, locus YLL026W, hits give low values 0.989 | S. cerevisiae deletion strains, locus YLL041C, strain sdh2, hits give low values 0.986 | S. cerevisiae deletion strains, locus YLR027C, strain aat2, hits give low values 0.982 | S. cerevisiae deletion strains, locus YLR039C, strain RIC1, hits give low values 1.02 | S. cerevisiae deletion strains, locus YLR058C, strain SHM2, hits give low values 0.999 | S. cerevisiae deletion strains, locus YLR102C, strain apc9, hits give low values 0.972 | S. cerevisiae deletion strains, locus YLR113W, strain HOG1, hits give low values 1.01 | S. cerevisiae deletion strains, locus YLR221C, strain rsa3, hits give low values 0.983 | S. cerevisiae deletion strains, locus YLR258W, strain gsy2, hits give low values 0.983 | S. cerevisiae deletion strains, locus YLR262C, strain YPT6 (second series), hits give low values 0.97 | S. cerevisiae deletion strains, locus YLR262C, strain YPT6, hits give low values 0.955 | S. cerevisiae deletion strains, locus YLR268W, strain sec22, hits give low values 0.98 | S. cerevisiae deletion strains, locus YLR320W, strain mms22, hits give low values 0.966 | S. cerevisiae deletion strains, locus YLR330W, strain CHS5, hits give low values 0.986 | S. cerevisiae deletion strains, locus YLR342W, strain FKS1 (second series), hits give low values 1.05 | S. cerevisiae deletion strains, locus YLR342W, strain FKS1, hits give low values 0.956 | S. cerevisiae deletion strains, locus YLR357W, strain rsc2, hits give low values 0.912 | S. cerevisiae deletion strains, locus YLR370C, strain arc18, hits give low values 0.988 | S. cerevisiae deletion strains, locus YLR371W, strain rom2, hits give low values 0.969 | S. cerevisiae deletion strains, locus YLR384C, strain iki3, hits give low values 0.986 | S. cerevisiae deletion strains, locus YLR418C, strain cdc73, hits give low values 0.953 | S. cerevisiae deletion strains, locus YML016C, strain PPZ1, hits give low values 0.98 | S. cerevisiae deletion strains, locus YML032C, strain rad52, hits give low values 0.984 | S. cerevisiae deletion strains, locus YML120C, strain ndi1, hits give low values 0.975 | S. cerevisiae deletion strains, locus YML124C, strain tub3, hits give low values 0.971 | S. cerevisiae deletion strains, locus YMR058W, strain fet3, hits give low values 0.988 | S. cerevisiae deletion strains, locus YMR078C, strain ctf18, hits give low values 0.978 | S. cerevisiae deletion strains, locus YMR125W, strain sto1, hits give low values 0.996 | S. cerevisiae deletion strains, locus YMR129W, hits give low values 0.991 | S. cerevisiae deletion strains, locus YMR205C, strain PFK2, hits give low values 0.974 | S. cerevisiae deletion strains, locus YMR223W, strain ubp8, hits give low values 0.993 | S. cerevisiae deletion strains, locus YMR231W, strain pep5, hits give low values 0.986 | S. cerevisiae deletion strains, locus YMR263W, strain SAP30, hits give low values 0.993 | S. cerevisiae deletion strains, locus YMR307W, strain GAS1, hits give low values 0.939 | S. cerevisiae deletion strains, locus YNL067W, strain RPL9B, hits give low values 0.996 | S. cerevisiae deletion strains, locus YNL071W, strain lat1, hits give low values 0.989 | S. cerevisiae deletion strains, locus YNL128W, strain TEP1, hits give low values 0.984 | S. cerevisiae deletion strains, locus YNL153C, strain GIM3, hits give low values 0.988 | S. cerevisiae deletion strains, locus YNL183C, strain NPR1, hits give low values 0.959 | S. cerevisiae deletion strains, locus YNL209W, strain ssb2, hits give low values 0.98 | S. cerevisiae deletion strains, locus YNL233W, strain BNI4, hits give low values 0.99 | S. cerevisiae deletion strains, locus YNL248C, strain rpa49, hits give low values 0.98 | S. cerevisiae deletion strains, locus YNL250W, strain rad50, hits give low values 0.963 | S. cerevisiae deletion strains, locus YNL271C, strain bni1, hits give low values 0.959 | S. cerevisiae deletion strains, locus YNL298W, strain CLA4, hits give low values 0.968 | S. cerevisiae deletion strains, locus YNL307C, strain MCK1, hits give low values 0.986 | S. cerevisiae deletion strains, locus YNL322C, strain KRE1 (second series), hits give low values 0.967 | S. cerevisiae deletion strains, locus YNL322C, strain KRE1, hits give low values 0.98 | S. cerevisiae deletion strains, locus YNR049C, strain mso1, hits give low values 0.994 | S. cerevisiae deletion strains, locus YNR052C, strain pop2, hits give low values 0.977 | S. cerevisiae deletion strains, locus YOL006C, strain TOP1, hits give low values 1.08 | S. cerevisiae deletion strains, locus YOL012C, strain htz1 1.02 | S. cerevisiae deletion strains, locus YOL147C, strain pex11, hits give low values 0.975 | S. cerevisiae deletion strains, locus YOR001W, strain rrp6, hits give low values 0.989 | S. cerevisiae deletion strains, locus YOR061W, strain CKA2, hits give low values 0.983 | S. cerevisiae deletion strains, locus YOR069W, strain VPS5, hits give low values 0.99 | S. cerevisiae deletion strains, locus YOR070C, strain gyp1, hits give low values 0.982 | S. cerevisiae deletion strains, locus YOR080W, strain dia2, hits give low values 0.973 | S. cerevisiae deletion strains, locus YOR083W, strain WHI5, hits give low values 0.982 | S. cerevisiae deletion strains, locus YOR106W, strain vam3, hits give low values 0.984 | S. cerevisiae deletion strains, locus YOR136W, strain idh2, hits give low values 0.974 | S. cerevisiae deletion strains, locus YOR144C, strain elg1, hits give low values 0.965 | S. cerevisiae deletion strains, locus YOR184W, strain ser1, hits give low values 0.981 | S. cerevisiae deletion strains, locus YOR231W, strain MKK1, hits give low values 0.976 | S. cerevisiae deletion strains, locus YOR265W, strain rbl2, hits give low values 0.987 | S. cerevisiae deletion strains, locus YOR270C, strain vph1, hits give low values 1.04 | S. cerevisiae deletion strains, locus YOR290C, strain snf2, hits give low values 0.993 | S. cerevisiae deletion strains, locus YOR316C, strain cot1, hits give low values 0.959 | S. cerevisiae deletion strains, locus YPL051W, strain arl3, hits give low values 0.978 | S. cerevisiae deletion strains, locus YPL055C, strain LGE1, hits give low values 1.02 | S. cerevisiae deletion strains, locus YPL078C, strain atp4, hits give low values 0.984 | S. cerevisiae deletion strains, locus YPL106C, strain sse1, hits give low values 0.963 | S. cerevisiae deletion strains, locus YPL240C, strain hsp82, hits give low values 0.979 | S. cerevisiae deletion strains, locus YPL241C, strain CIN2, hits give low values 0.983 | S. cerevisiae deletion strains, locus YPL256C, strain CLN2, hits give low values 0.965 | S. cerevisiae deletion strains, locus YPR119W, strain clb2, hits give low values 0.971 | S. cerevisiae deletion strains, locus YPR141C, strain kar3, hits give low values 0.948 | S. cerevisiae deletion strains, locus YPR163C, strain tif3, hits give low values 0.968 | S. cerevisiae deletion strains, locus YPR167C, strain met16, hits give low values 0.978 | S. cerevisiae deletion strains, strain wtn01, hits give low values 0.973 | S. cerevisiae strains, strain wild type, hits give low values 0.98

— PubChem BioAssay AID1159580 (chemical genetic matrix, 2015)
